“And” between values parts separate entries of the source, which are not always exact repeats. Identical values can stand only once. Records with an inconclusive call do not appear. More than one record can exist for a structure, and the calls need not agree. The source made the active and inactive calls. How the source made its calls: active means hit-call score of the fitted dose curve at least 0.9, where 1 is the maximum; inconclusive means response in the unintended direction; inactive means score below 0.9.

3 compounds from PubChem BioAssay (EPA / NIEHS) can be followed below.

Test [1] concerns frog Estrogen Receptor (ER), gene 398734. The experiment in a line: ATG_frER1_XSP2: Attagene TRANS-FACTORIAL Multi-Species (XSP2) HepG2 Assay for frog Estrogen Receptor (ER) (AID 2283821).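 Further: hits raise reporter mRNA above DMSO baseline so potency means agonist or activator.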 In short, it runs like this: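 Reporter mRNA induction, detected as fluorescence after RT-PCR and capillary electrophoresis, is the endpoint; activity is fitted upward against DMSO. Cells are human liver HepG2 carrying transfected NR-Gal4 chimeras with GAL4-UAS-driven reporters, harvested 24 h post-dosing.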

Test [2] concerns frog Estrogen Receptor (ER2), gene 100174814. As to the kind of experiment: ATG_frER2_XSP2: Attagene TRANS-FACTORIAL Multi-Species (XSP2) HepG2 Assay for frog Estrogen Receptor (ER2) (AID 2283828). In short, it runs like this: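 Cells were transfected with reporter constructs under GAL4-UAS control, dosed with chemicals for 24 h, then lysed for RNA; the frog ER2-driven reporter mRNA was quantified by capillary electrophoresis of labeled PCR fragments, with activity fitted upward from DMSO.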

Test [3] has as its target Peroxisome proliferator-activated receptor gamma (Homo sapiens) (UniProt P37231). As to the kind of experiment: ATG_hPPARg_XSP2: Attagene TRANS-FACTORIAL Multi-Species (XSP2) HepG2 Assay for human Peroxisome Proliferator-activated Receptor gamma (PPARg) (AID 2283829).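 Further: actives raise reporter mRNA above DMSO so AC50 reflects PPARg activation.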 The procedure, abridged: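 Multiplexed transactivation in transfected HepG2 liver cells. Gal4-chimeric receptor activity reported as induced reporter transcript after 24 h.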

Test [4] concerns the target mouse Peroxisome Proliferator-activated Receptor gamma (PPARg), Pparg (gene 19016) (UniProt P37238). The experiment in a line: ATG_mPPARg_XSP2: Attagene TRANS-FACTORIAL Multi-Species (XSP2) HepG2 Assay for mouse Peroxisome Proliferator-activated Receptor gamma (PPARg) (AID 2283830).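 Further: hits are gains in reporter mRNA above DMSO so AC50 marks activation.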 In short, it runs like this: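 Multiplexed TRANS reporter readout: after 24 h chemical exposure of transfected HepG2 cells (with 3 nM 6-alpha-fluorotestosterone, 1.5 nM norgestrel present), RNA reverse-transcribed, amplified, 6-FAM-labelled and resolved by capillary electrophoresis; mouse PPARg-Gal4 induction scored against DMSO.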

Test [5] can be described thus: ATG_M_32_XSP2: Attagene TRANS-FACTORIAL Multi-Species (XSP2) HepG2 Assay for M19 Transcription Factor (Internal Marker) (AID 2283826). The procedure, abridged:
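Total RNA is taken from compound-treated HepG2 cells after 24 h and reverse-transcribed; reporter cDNA is PCR-amplified, end-labelled with 6-FAM, digested with HpaI for 2h at 37 C and sized by capillary electrophoresis. Activity is fitted in the positive direction against DMSO.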

Chain of Peroxisome proliferator-activated receptor gamma (Homo sapiens) (P37231 whole entry, looked up, the tested form may be a part): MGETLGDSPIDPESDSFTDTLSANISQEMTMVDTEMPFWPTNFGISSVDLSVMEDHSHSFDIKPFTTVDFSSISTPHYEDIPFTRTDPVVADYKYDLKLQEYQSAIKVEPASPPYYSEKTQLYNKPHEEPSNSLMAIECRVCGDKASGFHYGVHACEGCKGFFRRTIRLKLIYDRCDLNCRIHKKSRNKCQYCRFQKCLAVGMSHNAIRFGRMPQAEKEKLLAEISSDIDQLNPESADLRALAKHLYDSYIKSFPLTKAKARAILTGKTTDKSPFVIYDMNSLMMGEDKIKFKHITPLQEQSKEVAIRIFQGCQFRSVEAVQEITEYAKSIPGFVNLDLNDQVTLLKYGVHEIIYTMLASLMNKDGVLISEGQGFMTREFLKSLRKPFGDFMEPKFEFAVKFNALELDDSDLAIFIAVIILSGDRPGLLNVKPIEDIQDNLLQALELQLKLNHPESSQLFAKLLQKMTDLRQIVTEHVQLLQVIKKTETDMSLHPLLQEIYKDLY
Chain of mouse Peroxisome Proliferator-activated Receptor gamma (PPARg), Pparg (gene 19016) (P37238 whole entry, looked up, the tested form may be a part): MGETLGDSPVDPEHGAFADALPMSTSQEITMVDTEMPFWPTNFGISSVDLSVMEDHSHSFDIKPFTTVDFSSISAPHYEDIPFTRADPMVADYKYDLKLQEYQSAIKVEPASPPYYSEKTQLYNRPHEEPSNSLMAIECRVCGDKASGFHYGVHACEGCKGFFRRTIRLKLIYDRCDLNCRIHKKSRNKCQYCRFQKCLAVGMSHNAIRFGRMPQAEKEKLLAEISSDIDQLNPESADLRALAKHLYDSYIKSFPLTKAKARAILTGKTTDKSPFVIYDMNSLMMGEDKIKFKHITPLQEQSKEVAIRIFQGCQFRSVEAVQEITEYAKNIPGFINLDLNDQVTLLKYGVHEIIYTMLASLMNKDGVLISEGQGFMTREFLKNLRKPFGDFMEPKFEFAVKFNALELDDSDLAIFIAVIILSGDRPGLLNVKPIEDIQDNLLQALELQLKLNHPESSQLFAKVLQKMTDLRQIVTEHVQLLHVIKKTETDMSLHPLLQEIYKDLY

Consider `O=[N+]([O-])c1ccc(Oc2ccc(Cl)cc2Cl)cc1`, for which the compound was called inactive in test [1] and in test [2]. Besides, the AC50 is 27 µM (active) in test [2]; 16 µM (active) and 10.8 µM (active) in test [3]; 16.9 µM (active) and 27.2 µM (active) in test [4].

Turning to `c1ccc2c(c1)-c1cccc3cccc-2c13`, the compound was classed as inactive in test [1], in test [3] and in test [4]. Moreover, the AC50 in test [2] was 33.4 µM (active) and 25.2 µM (active); in test [3], 21.6 µM (active).

As for `Clc1ccc(C(c2ccc(Cl)cc2)C(Cl)(Cl)Cl)cc1`, the figures for the concentration at half-maximal activity (AC50) in test [1], in test [2] and in test [4] were 37.2 µM (active), 30.9 µM (active) and 100 µM (active), respectively. The compound was classed as inactive in test [5] and in test [3].

The AC50 is the midpoint of the concentration-response curve, whichever way the signal moves.
